# Test results: PubChem BioAssay AID463173 (ICCB-Longwood Screening Facility, Harvard Medical School, 2010)
# The campaign covered roughly 52,000 compounds. About 4,300 (8.3%) were called active. This is one part of a sample in which actives are shown more often than they occur. Rule as the data show it: active = survival mostly below about 52% (no sharp cut-off); inactive = mostly above about 56%.
# System: DeltatarO mutant
# Test: S. aureus survival, RN4220 and DeltatarO strains – OD600, teichoic acid synthesis inhibitors, primary screen (AID 463173)
# Details: S. aureus RN4220 wild type/DeltatarO growth, OD600, 18 h, stronger effect = lower value, screened at 18.75 µg/mL (by protocol)
row,Structure (SMILES),survival
1,Cc1ccc(C)c(Nc2nnc(-c3ccc(C)c(S(=O)(=O)N4CCCCC4)c3)c3ccccc23)c1,119% (inactive)
2,C=CCc1cccc2cc(C(=O)Nc3ccc(F)cc3)c(=O)oc12,44% (active)
3,CCCC1N=C2c3ccccc3N=C(SCC(=O)NCCc3ccc(Cl)cc3)N2C1=O (configuration not stated),93% (inactive)
4,Cc1ccc(-c2onc(C)c2C)cc1S(=O)(=O)N1c2ccccc2CC1C (configuration not stated),79% (inactive)
5,CCOC(=O)CC(NC(=O)c1cc2cc(OC)ccc2oc1=O)c1ccc(OC)cc1 (configuration not stated),74% (inactive)
6,CC(C)(Oc1ccc(Br)cc1)C(=O)Nc1cc(-c2nc3ccccc3[nH]2)ccc1Cl,76% (inactive)
7,COc1cc(NC(=O)Cn2c(=O)n(C(C)C)c(=O)c3oc4ccccc4c32)cc(OC)c1,47% (active)
8,CCOc1ccc(NC(=O)c2cc(S(=O)(=O)N3CCC(C)CC3)cn2C)cc1,112% (inactive)
9,COc1cccc(-c2cc(C(=O)NCc3ccc(F)cc3)no2)c1,30% (active)
10,Cc1ccccc1C(=O)Nc1ccccc1C(=O)OCc1cc(=O)n2ccsc2n1,77% (inactive)
11,COc1ccc(-c2cc3ccc(O)c(CN4CCC(C)CC4)c3oc2=O)cc1,71% (inactive)
12,Cc1nc(N=C(N)N)nc2cc3c(cc12)OCO3,91% (inactive)
13,CCOc1ccc(-n2c(-c3ccc(Br)cc3)cc3c2CC(C)(C)CC3=O)cc1,17% (active)
14,O=C(O)C1C2C=CC(C2)C1C(=O)NCCO (configuration not stated),82% (inactive)
15,COc1cccc2c1cc1c(=O)n(CC(=O)N3CCN(c4ccc(F)cc4)CC3)nc(C)n12,87% (inactive)
16,CCS(=O)(=O)c1ncc(N(Cc2ccco2)Cc2sccc2C)c(C(=O)Nc2cc(C)ccc2C)n1,106% (inactive)
17,CCc1cccc(CC)c1N(COC)C(=O)Cn1c(C)nc2ccccc21,59% (inactive)
18,Cc1cc(C)c(NC(=O)CSc2nncn3c2cc2oc(C)cc23)c(C)c1,65% (inactive)
19,CN(Cc1ccccc1)C(=O)CSc1nnc(-c2cccc(Cl)c2)o1,85% (inactive)
20,CCOc1ccc(N2CC(c3nc4ccccc4n3CCOc3ccccc3OC)CC2=O)cc1 (configuration not stated),46% (inactive)
21,COc1ccc(CNC(=O)c2ccc3c(Cl)c4c(nc3c2)CCCC4)c(OC)c1,92% (inactive)
22,CCOC(=O)c1nc(Nc2ccccc2C)c2ccccc2n1,49% (inactive)
23,Cc1cccc(C(=O)NCC(=O)OCc2cc(=O)n3nc(CC(C)C)sc3n2)c1,105% (inactive)
24,O=C(COc1ccccc1)NCCc1csc(-c2cccc(F)c2)n1,78% (inactive)
25,O=C(CCNS(=O)(=O)c1ccc2c(c1)CCCC(=O)N2)NCc1ccccc1Cl,87% (inactive)

row,Structure (SMILES),survival
1,Cc1ccc(-c2nc3cc(NC(=O)c4cc5ccccc5o4)ccc3o2)cc1Cl,139% (inactive)
2,COc1ccccc1NC(=O)c1cn(-c2ccccc2)nc1-c1ccccc1,95% (inactive)
3,CCN1C(C(=O)c2ccccc2)=C(OC(=O)c2ccc(OC)cc2)c2ccccc2S1(=O)=O,46% (active)
4,CCc1ccccc1NC(=O)C(=O)NCC(c1cccnc1)N1CCc2ccccc21 (configuration not stated),58% (inactive)
5,CCCSc1ncc(Cl)c(C(=O)Nc2sc(C(C)=O)c(C)c2C(=O)OCC)n1,51% (inactive)
6,CCc1ccccc1NS(=O)(=O)c1ccc2[nH]cc(C(=O)NC3CCCC3)c(=O)c2c1,33% (active)
7,CNC(=O)C1CCC(Cn2c(=O)c3sccc3n(CC(=O)NCc3ccccc3)c2=O)CC1 (configuration not stated),32% (active)
8,O=C(CN(c1ccc2c(c1)OCCO2)S(=O)(=O)c1ccccc1)NC1CC1,75% (inactive)
9,Cc1cc(OC(C)C(=O)N(Cc2ccco2)Cc2ccco2)cc(C)c1Cl (configuration not stated),35% (active)
10,CN(C)CCN(Cc1ccccc1)S(=O)(=O)c1ccc(-c2cc(C(F)(F)F)on2)s1,87% (inactive)
11,Cc1ccc(S(=O)(=O)C(CNS(=O)(=O)c2cc(F)ccc2F)c2cccs2)cc1 (configuration not stated),64% (inactive)
12,Cc1ccc(N2CC3=C(C2=O)C(c2ccc(Br)cc2)NC(=O)N3C)cc1 (configuration not stated),74% (inactive)
13,COc1ccc(NC(=O)Cc2coc3cc(C)cc(C)c23)c(OC)c1,60% (inactive)
14,Cc1ccc(NC(=O)N2CC3CCCN3c3ccccc32)c(C)c1 (configuration not stated),86% (inactive)
15,CCC(Sc1nc2nccnc2c(=O)n1Cc1ccccc1Cl)C(=O)NC1CCCCC1 (configuration not stated),99% (inactive)
16,O=C(O)c1ccc2nc(-c3cc4cc(Cl)ccc4oc3=O)[nH]c2c1,69% (inactive)
17,COc1ccccc1-c1nc2c(c(SCc3ccc(F)cc3Cl)n1)Cc1c(CO)cnc(C)c1O2,69% (inactive)
18,CCC(CC)C(=O)Nc1ccc(-c2cn3cccnc3n2)cc1,91% (inactive)
19,N#Cc1nc(-c2ccc(COc3ccc(Cl)cc3)o2)oc1N1CCC(C(N)=O)CC1,34% (active)
20,CCOc1ccc(CC(=O)NCCc2csc(-c3ccc(C(F)(F)F)cc3)n2)cc1,77% (inactive)
21,COCCCn1c(SCC(=O)NCc2ccccc2)nc2c(sc3ccccc32)c1=O,82% (inactive)
22,COc1ccc(C(C(=O)NCc2ccccc2)N(C(=O)Cn2nnc3ccccc32)c2cccc(OC)c2)cc1 (configuration not stated),50% (inactive)
23,Cc1ccc(-c2ccc(CCC(=O)O)n2-c2ccc(C(N)=O)cc2)cc1,60% (inactive)
24,CCOc1ccccc1CNC(=O)CCC(=O)N1CCSc2ccccc21,107% (inactive)
25,COc1ccc(-c2cc(C(F)(F)F)nc(SCCC(=O)Nc3cccc(OC)c3)n2)cc1,69% (inactive)

row,Structure (SMILES),survival
1,CCc1cccc(C)c1Nc1c(-c2cccs2)nc2ncccn12,73% (inactive)
2,O=S(=O)(Nc1nc2n(n1)C(c1ccc(F)cc1)C=C(c1ccc(Cl)cc1)N2)c1ccccc1 (configuration not stated),42% (active)
3,CN(c1ccc(Cl)cc1)S(=O)(=O)c1nnc(NC(=O)C2CCCCC2)s1,106% (inactive)
4,C=CCc1cccc2cc(-c3nc4ccc(C(=O)O)cc4[nH]3)c(=O)oc12,92% (inactive)
5,Cc1ccc(C(Nc2ccccn2)c2ccc3cccnc3c2O)cc1 (configuration not stated),1% (active)
6,CC(Sc1nnc2c(n1)[nH]c1ccccc12)C(=O)NC1CC1 (configuration not stated),60% (inactive)
7,Cc1noc(-c2ccc(-c3noc(-c4cccc(F)c4)n3)cc2)n1,76% (inactive)
8,Cc1ccc(C)c(NC(=O)Cn2cc(C(=O)c3ccco3)c3ccccc32)c1,64% (inactive)
9,N#CCNS(=O)(=O)c1ccccc1,97% (inactive)
10,COc1ccc2c(c1)c1c(c(=O)n(Cc3ccccc3)c(=O)n1CC(=O)NCc1ccccc1)n2C,91% (inactive)
11,CCCCCOc1ccc(Cn2c(=O)oc3ccc(C)cc32)cc1OC,4% (active)
12,Cc1ccc(Cl)cc1N1CCN(C(=O)c2cc(S(=O)(=O)N3CCCCC3)cn2C)CC1,83% (inactive)
13,CN(C(=O)C(=O)Nc1ccc2nc3n(c(=O)c2c1)CCCCC3)c1cccc(C(F)(F)F)c1,76% (inactive)
14,Cc1ccc(-n2ncc3c(=O)n(Cc4ccccc4C)cnc32)cc1C,127% (inactive)
15,Cc1ccc(Cn2c(=O)n(-c3ccc(C)cc3)c(=O)c3c2c2cc(C)ccc2n3C)cc1,52% (active)
16,Cc1ccc(F)cc1NC(=O)CSc1nc(-c2cccs2)cc(C(F)(F)F)n1,68% (inactive)
17,CCOC(=O)N1CCC(NC(=O)c2cnn(-c3cccc(Cl)c3C)c2C2CCN(C(=O)OC(C)(C)C)CC2)CC1,20% (active)
18,Cc1cc(NC(=O)CC(C)C)no1,69% (inactive)
19,COc1ccccc1CNC(=O)C1CCCN(S(=O)(=O)c2ccc3c(c2)CCCN3C(C)=O)C1 (configuration not stated),52% (active)
20,Cc1ccc(OCC(=O)Nc2nnc(S(=O)(=O)N3CCCCCC3)s2)cc1,64% (inactive)
21,CC1(C)CC(N=Cc2c(O)[nH]c(=O)[nH]c2=O)CC(C)(C)N1,85% (inactive)
22,CCCc1oc2ccc(NS(=O)(=O)c3ccc(OCC)cc3)cc2c1C(=O)OCC,65% (inactive)
23,O=[N+]([O-])c1cc(-c2nc(-c3cccnc3)no2)ccc1NCc1ccccc1,63% (inactive)
24,Cc1ccc(NC(=O)C2CCCN(c3ncnc4onc(C)c34)C2)c(Cl)c1 (configuration not stated),74% (inactive)
25,Cc1ccc(NC(=O)CSc2nc3nc(C)c(Cc4ccccc4)c(C)n3n2)cc1,60% (inactive)

row,Structure (SMILES),survival
1,COc1cc(C(c2nnnn2C2CCCCC2)N2CCc3ccccc3C2)ccc1O (configuration not stated),62% (inactive)
2,NC(=O)CSc1ncc2c(n1)-c1ccccc1N(Cc1ccccc1)S2(=O)=O,89% (inactive)
3,COc1ccc(OC)c(NC(=O)c2cn3c4c(ccc(Cl)c4c2=O)OC(C)C3)c1 (configuration not stated),87% (inactive)
4,CC(=O)c1cccc(NC(=O)Cn2c(-c3cncs3)nc3ccccc32)c1,67% (inactive)
5,CCOC(=O)c1ccccc1NC(=O)COc1cc(=O)n(CC)c2ccccc12,53% (inactive)
6,COc1ccc(C)cc1NC(=O)N1CCCn2nc(C)cc21,73% (inactive)
7,Cc1ccc(-n2c(=O)c3c(c4cc(C)ccc4n3C)n(CC(=O)Nc3c(C)cccc3C)c2=O)cc1,123% (inactive)
8,Cc1cc(C)c(NC(=O)CSc2nc3nccnc3c(=O)n2CCc2c[nH]c3ccccc23)c(C)c1,48% (inactive)
9,CC1=C(C(=O)Nc2ccccc2)C(c2ccc[nH]2)n2ncnc2N1 (configuration not stated),20% (active)
10,CC(=O)c1cccc(NC(=O)Cn2cnc3c2c(=O)n(C)c(=O)n3C)c1,44% (active)
11,Cc1ccc(NC(=O)c2cnc(SCC(=O)N3CCCc4ccccc43)n(C)c2=O)cc1C,85% (inactive)
12,CCOc1ccccc1N(CC)C(=O)c1cc2c(=O)[nH]c3ccc(C)cc3c2s1,74% (inactive)
13,O=C(CN1CCC(C(=O)c2ccc(F)cc2)CC1)Nc1ccccc1,83% (inactive)
14,COc1ccc(-n2nc3ccc(NC(=O)c4cc5ccccc5o4)cc3n2)cc1Cl,159% (inactive)
15,COC(=O)c1cc2occc2n1Cc1ccc(F)cc1Cl,30% (active)
16,COc1ccc(-c2csc(-c3c(N)c(C(=O)c4ccccc4)n4ccccc34)n2)cc1OC,43% (active)
17,CCOC(=O)c1cc2c(=O)n3ccccc3nc2n(C)c1=NC(=O)c1c(-c2ccccc2Cl)noc1C,141% (inactive)
18,Cc1cc(C)c2oc(C(=O)Nc3c(C(=O)c4ccccc4)oc4ccccc34)cc(=O)c2c1,55% (inactive)
19,Cc1ccc2[nH]c3c(=O)n(CC(=O)N(CCN(C)C)Cc4ccccc4)ncc3c2c1,97% (inactive)
20,C=CCNC(=O)CSc1ccc(C)cc1,82% (inactive)
21,Cc1cc(N2CCCCC2)nc2ccc(NC(=O)c3ccc(F)cc3)cc12,51% (inactive)
22,CCN(CC)c1cc(C)c2cc(NC(=O)c3ccc(OC)c(OC)c3)ccc2n1,35% (active)
